The panel holds about 79,000 compounds, 15% with a hit somewhere; the sample as a whole holds those more often. Activity calls are given as the source filed them. Cut-off read from the data, not from the text of the source: active = growth inhibition above about 70%; inactive = the rest.
Legend:
[1] = NCI Yeast Anticancer Drug Screen. Data for the rad50 strain (AID 155);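 note: 0% = growth of vehicle-only cultures of the same strain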; conditions: S. cerevisiae rad50 strain growth inhibition; at 50.0 µM; active compounds read high
Summary of the method: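 Genetically altered yeast (DNA repair pathway); compound treatment; growth inhibition vs vehicle ctrl.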

[2] = NCI Yeast Anticancer Drug Screen. Data for the mec2-1 strain (AID 157); conditions: S. cerevisiae mec2-1 strain, at 50.0 µM, active compounds read high
Summary of the method: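 Growth inhibition is read against vehicle-treated controls after compound exposure of the mec2-1 yeast strain, which is defective in DNA damage repair or cell cycle control.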

[3] = NCI Yeast Anticancer Drug Screen. Data for the sgs1 mgt1 strain (AID 161);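 note: 0% = growth of cultures given vehicle only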; conditions: S. cerevisiae sgs1 mgt1 strain, at 50.0 µM, active compounds read high
Summary of the method: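 Growth of a repair-deficient yeast mutant was monitored after compound treatment and expressed as inhibition relative to vehicle-treated cultures.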

[4] = NCI Yeast Anticancer Drug Screen. Data for the cln2 rad14 strain (AID 165);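 note: 0% = growth equal to vehicle treated cultures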; conditions: S. cerevisiae cln2 rad14 strain, at 50.0 µM, active compounds read high
Summary of the method: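 Growth inhibition, relative to vehicle-treated controls, is the read-out. The test organism is a yeast strain with defined genetic alterations, cln2 rad14.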

[5] = NCI Yeast Anticancer Drug Screen. Data for the bub3 strain (AID 167); conditions: S. cerevisiae bub3 mutant strain, at 50.0 µM, active compounds read high
Summary of the method: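 Yeast carrying a defined mutation is treated with each compound, and growth is compared with that of vehicle-exposed cells to give inhibition.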

[6] = NCI Yeast Anticancer Drug Screen. Data for the mlh1 rad18 strain (AID 175); conditions: S. cerevisiae mlh1 rad18 strain growth inhibition; at 50.0 µM; active compounds read high
Summary of the method: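 Cells of a genetically altered yeast strain, deficient in DNA damage repair, were treated with compound. Their growth was then compared with that of vehicle-treated cultures to give inhibition.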

Measured: growth inhibition

CC1CCC(=O)CN1Cc1ccccc1 (stereo not given)
inactive: [1] 5.95% | [2] 4.45% | [3] 9.45% | [4] -11.6% | [5] 22.4% | [6] 4.85%

CCCCCCCCc1cc(CN(C)C)c(O)c(C(C)(C)CC(C)(C)C)c1
inactive: [1] -13.7% | [2] 2.35% | [3] 27.3% | [4] 16.7% | [5] 16% | [6] 8.3%

CC(=O)O/C1=C\CCCCCCCCCC1
inactive: [1] 6.95% | [2] -27.5% | [3] 28.3% | [4] 18.9% | [5] 13.5% | [6] -1.45%

Cc1cc(CSCCc2nc3ccccc3[nH]2)c(O)c(CSCCc2nc3ccccc3[nH]2)c1
inactive: [1] 15.1% | [2] 3.8% | [3] 5.55% | [4] -42% | [5] -6.65% | [6] 14.4%

O=C(Nc1cccc2ccccc12)c1ccco1
inactive: [1] 14.8% | [2] 16.5% | [3] 8.6% | [4] 3.8% | [5] 1.65% | [6] 7.9%

C=Nc1ccc([N+](=O)[O-])cc1
inactive: [1] 6.9% | [2] 10.2% | [3] -1.3% | [4] 14.6% | [5] -4.75% | [6] 26.3%

CCOC(=O)c1c(C)c(C(C)=O)c2ccccn12
inactive: [1] -18.2% | [2] -17.4% | [3] -19.9% | [4] -26.6% | [5] 5.4% | [6] -2.7%

CCC[CH2][Sn]([CH2]CCC)([O]C(=O)c1cccc(F)c1F)[O][Sn]([CH2]CCC)([CH2]CCC)[O]C(=O)c1cccc(F)c1F
active: [1] 89.4% | [2] 91.5% | [3] 91.2% | [4] 88.5% | [5] 90% | [6] 86%

CCOC(=O)/C=C1\NC(=O)N(CCCCCCN2C(=O)N/C(=C\C(=O)OCC)C2=O)C1=O
inactive: [1] 44.7% | [2] 13.3% | [3] 39.2% | [4] 7.95% | [5] -1.95% | [6] 29.9%

O=C(Nc1ccc(Cl)c(Cl)c1)OCC1CC2C=CC1C2 (stereo not given)
active: [1] 95.2% | [2] 97.8% | [3] 97.3% | [4] 94.8% | [5] 94.9% | [6] 95%

N[C@@H](Cc1ccccc1)C(=O)NCCNC(=O)[C@@H](N)Cc1ccccc1
inactive: [1] -13.1% | [2] -3.25% | [3] -8.85% | [4] 17.2% | [5] -0.7% | [6] 3.45%

CCOP(=O)(OCC)C1C(C)N1C(=O)Nc1ccccc1 (stereo not given)
inactive: [1] 1.4% | [2] -4.15% | [3] -8.1% | [4] 5% | [5] -11.7% | [6] -17.4%

CC1(C)C(=O)C(C)(C)C1=NN
inactive: [1] 7.5% | [2] 11.8% | [3] -4.45% | [4] 3% | [5] -4.9% | [6] 23.9%

O=c1c2ccccc2oc2cc3c(c(O)c12)CCCC3
inactive: [1] -7.65% | [2] -13.9% | [3] -14.5% | [4] -6.95% | [5] 3.15% | [6] -2.95%

CC1N(N2C(=O)CS(=O)(=O)C2C)C(=O)CS1(=O)=O (stereo not given)
inactive: [1] 11.2% | [2] -3.95% | [3] 25.3% | [4] 15.1% | [5] 1.35% | [6] 37%

CC(=O)OC1CC(n2cc(C)c(=O)[nH]c2=O)OC1COP(=O)(N1CC1)N1CC1 (stereo not given)
inactive: [1] -9.25% | [2] -1.25% | [3] -2.8% | [4] -6.1% | [5] -22.6% | [6] -3.95%

CCC(CC)C(O)CCCN(C)C (stereo not given)
inactive: [1] 33.6% | [2] 21.8% | [3] 31.2% | [4] 12.8% | [5] 1.65% | [6] 24.1%

Cc1cc(N(CCOS(C)(=O)=O)CCOS(C)(=O)=O)ccc1C=Nc1ccc(C(=O)O)c(O)c1
inactive: [3] 46% | [5] 19.2%
active: [1] 82.8% | [2] 86.8% | [4] 77.5% | [6] 88%

CC1(C)CCCC/C1=N\Nc1ccc([N+](=O)[O-])cc1[N+](=O)[O-]
inactive: [1] -29.2% | [2] 5.2% | [3] -2.8% | [4] -22.2% | [5] 1.1% | [6] 22.1%

CC(=O)OCC1OC(n2c(N)c(C#N)c(-c3ccccc3)c(C#N)c2=S)C(OC(C)=O)C(OC(C)=O)C1OC(C)=O (stereo not given)
inactive: [1] 13.4% | [2] 11.2% | [3] -21.9% | [4] -8.8% | [5] -14.7% | [6] -60.2%

Cc1ccc(C)c(OC(=O)NC2CCCCC2)c1
inactive: [1] -4.9% | [2] -15.1% | [3] -15.1% | [4] -57.6% | [5] 0% | [6] -19.9%

C[N+]1(C)C2CC(=O)CC1C1CC12 (stereo not given)
inactive: [1] -10.2% | [2] 7.4% | [3] 4.55% | [4] -2.15% | [5] 12.1% | [6] -16%

CC1CCCC/C1=N\N(C)C (stereo not given)
inactive: [1] -44% | [2] -19.9% | [3] -12.8% | [4] -29.6% | [5] -5.65% | [6] 2.7%

Cc1cn(C2CC(O)C(COC(N)=O)O2)c(=O)[nH]c1=O (stereo not given)
inactive: [1] -38.2% | [2] -20.9% | [3] -11.6% | [4] -5.3% | [5] -44.3% | [6] 2.35%

COc1ccc(/C=N/CCl)cc1
inactive: [1] -1.55% | [2] 2% | [3] 7.05% | [4] -49.3% | [5] -22.1% | [6] -1.2%

CCOc1ccc(N=Cc2c3ccccc3nc3ccccc23)cc1
inactive: [1] -3.05% | [2] 14.5% | [3] -3.25% | [4] 25.9% | [5] 6.25% | [6] -9%

CC(=O)Cc1ccc2[nH]c(C)cc(=O)c2c1
inactive: [1] -2.15% | [2] 5.25% | [3] -0.2% | [4] -34.4% | [5] -7.15% | [6] 4.55%

COC(=O)c1cc2cccn2cn1
inactive: [1] -5.9% | [2] -11.3% | [3] -13.2% | [4] -27.4% | [5] -27.9% | [6] -8.85%

O=C(O)C#Cc1ccc([N+](=O)[O-])cc1
inactive: [1] 13.6% | [2] -7.6% | [3] 2.35% | [4] -20.2% | [5] -11.9% | [6] 16.5%

CC(=O)O[C@@H]1[C@@H](C)[C@]2(CC(c3ccoc3)OC2O)C2CCC3O[C@]3(C)[C@]2(C)[C@@H]1OC(C)=O (stereo not given in full)
inactive: [1] -16% | [2] -20.1% | [3] -42.6% | [4] -12.2% | [5] -39.5% | [6] -28.4%

COC(=O)c1cccc2c1cc(Br)c1ccccc12
inactive: [1] 1.75% | [2] 11.6% | [3] 14.2% | [4] -30.4% | [5] 1.35% | [6] 16.3%

COc1cc(C=O)cc(Br)c1O
inactive: [1] 13.3% | [2] -3.55% | [3] 34.1% | [4] -8.45% | [5] -19.7% | [6] 34.4%

CC(C)OC(=O)/C=C/C(=O)OC(C)C (tested in a mixture with another compound)
inactive: [1] -13.1% | [2] -6.9% | [3] -13.6% | [4] -20.4% | [5] -13.8% | [6] -23.1%

CC1(C)C(OS(C)(=O)=O)C(C)(C)C1OS(C)(=O)=O (stereo not given)
inactive: [1] 3.75% | [2] -20.6% | [3] 13.7% | [4] 9.45% | [5] 8.4% | [6] -12.9%

C/C=C\COC(=O)CC(C)=O
inactive: [1] -1.35% | [2] -23.4% | [3] -4.3% | [4] -2.75% | [5] -26.3% | [6] -16.6%

COC(=O)c1cc([O-])c2sc(C)c(C)[n+]2n1
inactive: [1] 4.25% | [2] 19.6% | [3] 25.7% | [4] 35.6% | [5] -4.05% | [6] 2.55%

O=C1C(=O)c2ccccc2C(O)=C1c1ccccc1
inactive: [1] 28.6% | [2] 22.8% | [3] 47.2% | [4] 7.75% | [5] 5.6% | [6] 51%

O=C(COc1cc(Cl)c(Cl)cc1Cl)Oc1ccccc1
inactive: [1] -0.3% | [2] 4.95% | [3] 7.65% | [4] -8.85% | [5] 8.5% | [6] 3.6%

Oc1ccc2ccccc2c1-c1c(OC(c2ccccc2)c2ccccc2)ccc2ccccc12
inactive: [1] 5.9% | [2] -19.2% | [3] 0.2% | [4] -29.4% | [5] -4.65% | [6] -13.1%

O=c1cc(O)cc2n1CCC2
inactive: [1] 5.15% | [2] 4.6% | [3] -11.4% | [4] 16.4% | [5] -14.8% | [6] 0.35%
